Assay results: PubChem BioAssay (Tox21)
Inconclusive results are not listed. The source made the active and inactive calls. Unless noted, the call rests on the fitted dose curve; in most records, active means well fitted curve in the direction sought with a large enough effect in the repeat runs; inconclusive means weak or mixed curves; inactive means no such curve, though single readings can be large; an effect the other way counts as inactive or inconclusive.

Assays:
[1] = molecular target: Thyrotropin receptor (Homo sapiens) (UniProt P16473); assay: qHTS assay to identify small molecule antagonists of the thyroid stimulating hormone receptor (TSHR) signaling pathway (AID 1259385; calls by dose curve; further: nearly all actives have a fitted effect of over 20% in size)
Summary of the method: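 TSHR-HEK293 cells were plated and held 18 h at 37C/5% CO2, then given compound plus Ro20-1724 and stimulated with TSH at 1.5 ng/mL final. After 30 min at room temperature, cAMP was detected with cAMP-d2/anti-cAMP-cryptate (1 h) by fluorescence.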

[2] = qHTS assay to identify small molecule agonists of the estrogen receptor alpha (ER-alpha) signaling pathway in the presence of an antagonist - cell viability counter screen (AID 1259386);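 further: series mostly up to about 92 µM; cells exposed to compounds for 22 h at 37 °C before the viability read; nearly all actives have a fitted effect of over 30% in size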
Summary of the method: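 ICI-182,780 at 10.0nM final accompanies the compound titration (15 concentrations, 22hr, 37C) on VM7Luc4E2 cells. The CellTiter-Fluor fluorescence readout runs in the same wells as the luciferase assay.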

[3] = molecular target: Progesterone receptor (Homo sapiens) (UniProt P06401); assay: qHTS assay to identify small molecule agonists of the progesterone receptor (PR) signaling pathway (AID 1346784; calls by dose curve; further: nearly all actives have a fitted effect of over 30% in size)
Summary of the method: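 The screen uses PR-UAS-bla HEK 293T cells in charcoal-stripped serum (2%). Compounds are applied for 16 hr at 37C after a 6 hr pre-incubation, and reporter activity is detected with a FRET beta-lactamase substrate after 2 hr at room temperature.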

[4] = molecular target: Progesterone receptor (Homo sapiens) (UniProt P06401); assay: qHTS assay to identify small molecule antagonists of the progesterone receptor (PR) signaling pathway (AID 1346795; active means well fitted inhibition curve with a large enough effect in the signal ratio in the repeat runs, not every such curve was filed as active; the % refers to the signal ratio)
Summary of the method: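 After 6 hr plating at 37C in 2% stripped-serum medium, PR-UAS-bla HEK293T cells got compounds, then 1 nM R5020. Sixteen hours later, LiveBLAzer substrate was applied for 2 hr at room temperature and fluorescence was recorded.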

[5] = qHTS assay to identify small molecule antagonists of the progesterone receptor (PR) signaling pathway - cell viability counter screen (AID 1346798); further: series mostly up to about 92 µM; nearly all actives have a fitted effect of over 50% in size
Summary of the method: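 Viability was determined by ATP-based luminescence (CellTiter-Glo) in PR-UAS-bla HEK293T cells cultured in 2% charcoal-stripped serum and incubated 16 hr with compounds under R5020 stimulation.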

[6] = qHTS assay to identify small molecule agonists of the progesterone receptor (PR) signaling pathway - cell viability counter screen (AID 1346799; calls by dose curve; further: nearly all actives have a fitted effect of over 45% in size)
Summary of the method: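 Viability was scored by ATP luminescence (CellTiter-Glo, 30 min, room temperature) in the same wells used for the reporter readout, after 16 hr compound exposure of PR-UAS-bla HEK293T cells.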

[7] = qHTS assay to identify small molecule antagonists of the TGF-beta/Smad signaling pathway - cell viability counter screen (AID 1346824); further: nearly all actives have a fitted effect of over 50% in size
Summary of the method: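 SBE-bla HEK 293T cells were plated overnight at 37 C, then given compounds in DMSO plus TGF-beta1 (added as 0.25 ng/mL solution) for 5 hr. After the bla read, CellTiter-Glo was added to the same wells and luminescence read after 30 min at room temperature.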

[8] = qHTS assay to identify small molecule agonists of the TGF-beta/Smad signaling pathway - cell viability counter screen (AID 1346829); further: top concentration of the series differs between compounds; nearly all actives have a fitted effect of over 45% in size
Summary of the method: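 HEK 293T SBE-bla line, 5 hr compound exposure at 37 C, multiplexed CellTiter-Glo viability read by luminescence.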

[9] = qHTS assay to identify small molecule agonists of the TGF-beta/Smad signaling pathway (AID 1346859; active means well fitted activation curve with a large enough effect in the signal ratio in the repeat runs, not every such curve was filed as active; the % refers to the signal ratio; further: series mostly up to about 77 µM)
Summary of the method: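 Dual-wavelength fluorescence (460/530 nm emission) quantified beta-lactamase expression under the Smad binding element in HEK 293T cells following 5 hr compound treatment at 37 C.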

[10] = Human pregnane X receptor (PXR) small molecule agonists, qHTS cell viability counter screen (AID 1346977); further: nearly all actives have a fitted effect of over 50% in size
Summary of the method: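 HepG2 cells stably carrying the PXR-Luc reporter are cultured with 5% charcoal-stripped FBS and treated with compounds for 24hr. CellTiter-Fluor is added at 23hr and fluorescence is read after 1hr.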

[11] = Caspase-3/7 induction in HepG2 cells by small molecules, qHTS assay (AID 1346978); further: nearly all actives have a fitted effect of over 15% in size
Summary of the method: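 Wild-type HepG2 cells (2,000/well) were settled 5 h at 37 C, 5% CO2, then exposed to compounds in DMSO for 17 h. Caspase-3/7 activity was read by luminescence 30 min after adding Caspase-Glo 3/7 reagent at room temperature.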

[12] = Caspase-3/7 induction in CHO-K1 cells by small molecules, qHTS cell viability counter screen (AID 1346979); further: nearly all actives have a fitted effect of over 35% in size
Summary of the method: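 Seeding: 1,500 CHO-K1 cells/well. Rest: 5hr, 37C. Treatment: compounds in DMSO, 16hr. Read: CellTiter-Fluor, 1hr, fluorescence.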

[13] = Caspase-3/7 induction in CHO-K1 cells by small molecules, qHTS assay (AID 1346980); further: nearly all actives have a fitted effect of over 15% in size
Summary of the method: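 Wild-type cells were seeded at 1,500 per well and settled 5 hr at 37 C, 5% CO2, then exposed to DMSO-dissolved compounds for 17 hr. Caspase-Glo 3/7 reagent was added, and luminescence was read after 30min at room temperature.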

[14] = Caspase-3/7 induction in HepG2 cells by small molecules, qHTS cell viability counter screen (AID 1346981); further: series mostly up to about 92 µM; nearly all actives have a fitted effect of over 30% in size
Summary of the method: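 Multiplexed with the caspase-3/7 assay: HepG2 cells, 16 hr compound treatment, CellTiter-Fluor viability detection by fluorescence.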

[15] = molecular target: Nuclear receptor subfamily 1 group I member 2 (Homo sapiens) (UniProt O75469); assay: Human pregnane X receptor (PXR) small molecule agonists, qHTS assay (AID 1346982); further: nearly all actives have a fitted effect of over 35% in size
Summary of the method: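 We seeded PXR-Luc HepG2 cells in assay medium containing 5% charcoal-stripped FBS, added compounds 5 hr later, incubated 24 hr, and read luminescence with ONE-Glo reagent.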

[16] = molecular target: Nuclear receptor subfamily 1 group I member 2 (Rattus norvegicus) (UniProt Q9R1A7); assay: Rat pregnane X receptor (rPXR) activation by small molecules, qHTS assay (AID 1346983); settings: rPXR luciferase reporter cells, One-Glo luminescence, 24 h; active compounds read high; further: nearly all actives have a fitted effect of over 20% in size
Summary of the method: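 Cell-based rPXR luciferase reporter assay, 2,000 cells per well, rested 5hr at 37 C before compound addition in DMSO, then 24 hr at 37 C. One-Glo reagent was added and luminescence read after 30 min at room temperature.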

[17] = molecular target: Nuclear receptor subfamily 1 group I member 2 (Homo sapiens) (UniProt O75469); assay: CYP3A4 induction through human pregnane X receptor (PXR) by small molecules, qHTS assay (AID 1346984); further: nearly all actives have a fitted effect of over 40% in size
Summary of the method: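 qHTS, concentration-response format: HepG2 DPX-2 line, PXR/CYP3A4-luc. Exposure 24 h, 37C. Substrate Luciferin-IPA 3uM final, 3 h. Detection One-Glo, 30 min RT.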

[18] = molecular target: Nuclear receptor subfamily 1 group I member 2 (Homo sapiens) (UniProt O75469); assay: Human pregnane X receptor (PXR) activation by small molecules, qHTS assay (AID 1346985); further: nearly all actives have a fitted effect of over 40% in size
Summary of the method: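 DPX-2 cells (HepG2 co-transfected with a PXR response element and a CYP3A4-promoter luciferase construct) were seeded at 2,000 per well, rested 5 hr at 37C, then exposed to DMSO-dissolved compounds for 24 hr. Activation was read as luciferase luminescence.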

[19] = molecular target: Thyrotropin-releasing hormone receptor (Homo sapiens) (UniProt P34981); assay: qHTS assay to identify small molecule antagonists of the thyrotropin-releasing hormone receptor (TRHR) signaling pathway (AID 1346877; active means well fitted inhibition curve with a large enough effect in the repeat runs, not every such curve was filed as active; further: series mostly up to about 51 µM)
Summary of the method: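 Screening used HEK293 cells engineered with TRHR, with a brief 5 min room-temperature compound exposure preceding addition of TRH to 1 nM. The read-out was kinetic calcium-dye fluorescence, concentration-response from 15 doses in triplicate.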

[20] = molecular target: Thyrotropin-releasing hormone receptor (Homo sapiens) (UniProt P34981); assay: qHTS assay to identify small molecule agonists of the thyrotropin-releasing hormone receptor (TRHR) signaling pathway (AID 1346891; calls by dose curve;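 further: HEK293 cells expressing TRHR with calcium dye readout; series mostly up to about 58 µM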)
Summary of the method: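 Kinetic fluorescence (3 min, 1 s intervals) reported intracellular calcium after compound transfer onto TRHR-Hek293 cells pre-loaded with dye for 2 h at 37 °C.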
On the % scale 0 is the no-effect control and ±100 the full control effect.

Nuclear receptor subfamily 1 group I member 2 (Rattus norvegicus), sequence (Q9R1A7 whole entry, looked up): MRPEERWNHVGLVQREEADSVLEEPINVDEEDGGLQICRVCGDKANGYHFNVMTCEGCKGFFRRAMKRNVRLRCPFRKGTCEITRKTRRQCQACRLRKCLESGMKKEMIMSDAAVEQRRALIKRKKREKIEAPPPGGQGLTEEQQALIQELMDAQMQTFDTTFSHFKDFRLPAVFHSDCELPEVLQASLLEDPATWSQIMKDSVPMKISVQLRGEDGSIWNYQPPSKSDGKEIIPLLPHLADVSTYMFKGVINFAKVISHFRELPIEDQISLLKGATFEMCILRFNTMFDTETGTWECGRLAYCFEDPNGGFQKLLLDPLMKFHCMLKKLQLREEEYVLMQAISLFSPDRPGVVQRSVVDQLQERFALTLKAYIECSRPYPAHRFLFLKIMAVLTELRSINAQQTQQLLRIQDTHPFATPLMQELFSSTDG
Thyrotropin receptor (Homo sapiens), sequence (P16473 whole entry, looked up): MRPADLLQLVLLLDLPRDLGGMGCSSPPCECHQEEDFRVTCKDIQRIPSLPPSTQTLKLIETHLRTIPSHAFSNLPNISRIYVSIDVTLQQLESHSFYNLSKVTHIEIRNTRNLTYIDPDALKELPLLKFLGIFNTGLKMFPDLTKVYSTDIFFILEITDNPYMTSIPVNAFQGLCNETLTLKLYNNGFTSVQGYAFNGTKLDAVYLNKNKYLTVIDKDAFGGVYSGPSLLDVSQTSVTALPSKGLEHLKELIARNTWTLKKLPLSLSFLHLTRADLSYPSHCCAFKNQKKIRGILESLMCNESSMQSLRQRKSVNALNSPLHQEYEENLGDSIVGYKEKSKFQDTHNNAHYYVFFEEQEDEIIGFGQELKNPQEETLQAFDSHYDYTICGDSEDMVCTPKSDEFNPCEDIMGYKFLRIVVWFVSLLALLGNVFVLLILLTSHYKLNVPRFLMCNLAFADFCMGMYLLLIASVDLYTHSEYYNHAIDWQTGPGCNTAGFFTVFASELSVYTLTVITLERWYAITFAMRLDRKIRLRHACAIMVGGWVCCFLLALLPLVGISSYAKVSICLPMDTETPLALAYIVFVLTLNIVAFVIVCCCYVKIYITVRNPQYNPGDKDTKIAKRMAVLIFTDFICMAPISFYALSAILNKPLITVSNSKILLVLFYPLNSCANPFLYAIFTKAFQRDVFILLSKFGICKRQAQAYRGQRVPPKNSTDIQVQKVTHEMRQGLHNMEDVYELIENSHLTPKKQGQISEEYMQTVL
Nuclear receptor subfamily 1 group I member 2 (Homo sapiens), sequence (O75469 whole entry, looked up): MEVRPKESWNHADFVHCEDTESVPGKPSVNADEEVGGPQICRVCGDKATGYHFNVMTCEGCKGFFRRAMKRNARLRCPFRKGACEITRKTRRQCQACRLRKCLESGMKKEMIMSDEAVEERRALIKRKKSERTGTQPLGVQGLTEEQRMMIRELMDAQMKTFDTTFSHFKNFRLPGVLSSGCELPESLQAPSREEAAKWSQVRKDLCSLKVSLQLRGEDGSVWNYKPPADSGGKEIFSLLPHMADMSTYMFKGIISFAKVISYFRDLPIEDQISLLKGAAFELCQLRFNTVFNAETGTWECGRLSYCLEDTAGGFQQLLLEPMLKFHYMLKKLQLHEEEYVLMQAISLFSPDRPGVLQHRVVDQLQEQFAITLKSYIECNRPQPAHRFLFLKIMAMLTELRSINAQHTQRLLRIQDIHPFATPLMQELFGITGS
Progesterone receptor (Homo sapiens), sequence (P06401 whole entry, looked up): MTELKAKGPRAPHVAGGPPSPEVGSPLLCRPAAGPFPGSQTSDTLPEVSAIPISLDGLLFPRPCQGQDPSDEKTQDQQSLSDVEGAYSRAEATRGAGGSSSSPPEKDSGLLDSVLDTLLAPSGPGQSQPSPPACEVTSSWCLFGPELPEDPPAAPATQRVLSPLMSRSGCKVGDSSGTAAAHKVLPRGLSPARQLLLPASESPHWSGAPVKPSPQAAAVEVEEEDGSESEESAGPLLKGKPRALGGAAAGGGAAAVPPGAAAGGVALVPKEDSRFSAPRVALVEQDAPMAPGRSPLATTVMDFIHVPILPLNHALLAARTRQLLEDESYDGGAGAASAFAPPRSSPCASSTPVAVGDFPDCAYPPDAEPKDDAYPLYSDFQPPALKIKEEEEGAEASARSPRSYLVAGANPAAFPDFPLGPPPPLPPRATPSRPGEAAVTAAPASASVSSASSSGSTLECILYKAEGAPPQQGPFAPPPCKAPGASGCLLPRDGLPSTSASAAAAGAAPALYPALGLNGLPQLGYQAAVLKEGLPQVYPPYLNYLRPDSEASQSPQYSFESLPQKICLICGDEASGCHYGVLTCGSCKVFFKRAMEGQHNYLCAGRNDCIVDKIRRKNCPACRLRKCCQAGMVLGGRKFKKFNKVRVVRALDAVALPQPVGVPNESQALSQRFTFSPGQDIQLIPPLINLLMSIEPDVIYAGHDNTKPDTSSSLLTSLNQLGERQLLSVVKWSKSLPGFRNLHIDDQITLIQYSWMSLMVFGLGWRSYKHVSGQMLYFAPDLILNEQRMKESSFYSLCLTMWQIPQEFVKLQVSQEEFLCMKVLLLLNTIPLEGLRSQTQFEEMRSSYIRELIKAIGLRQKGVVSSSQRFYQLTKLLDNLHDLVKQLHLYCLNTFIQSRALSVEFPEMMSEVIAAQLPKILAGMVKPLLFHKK
Thyrotropin-releasing hormone receptor (Homo sapiens), sequence (P34981 whole entry, looked up): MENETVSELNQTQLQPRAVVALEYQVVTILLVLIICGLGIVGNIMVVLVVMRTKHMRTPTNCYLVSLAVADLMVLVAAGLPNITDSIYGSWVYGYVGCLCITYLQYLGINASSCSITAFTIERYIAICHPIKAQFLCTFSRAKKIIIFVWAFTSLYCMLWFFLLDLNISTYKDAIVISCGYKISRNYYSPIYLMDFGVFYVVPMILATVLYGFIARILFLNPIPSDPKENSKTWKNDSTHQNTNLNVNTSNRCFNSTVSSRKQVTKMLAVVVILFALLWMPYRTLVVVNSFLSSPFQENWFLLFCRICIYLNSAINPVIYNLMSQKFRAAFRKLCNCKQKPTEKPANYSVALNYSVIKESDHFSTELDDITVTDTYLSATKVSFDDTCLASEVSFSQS

CCCc1cc(C(N)=S)ccn1
inactive: Potency [1] | Potency [2] | Potency [3] | Potency [4] | Potency [5] | Potency [6] | Potency [7] | outcome [8] | outcome [9] | Potency [10] | Potency [11] | Potency [12] | outcome [13] | Potency [14] | Potency [15] | max activation [16] 0.144% | Potency [17] | Potency [18]

C1OCOCO1
inactive: Potency [1] | Potency [2] | Potency [3] | Potency [4] | Potency [5] | Potency [6] | Potency [7] | outcome [8] | outcome [9] | Potency [11] | Potency [12] | outcome [13] | Potency [14] | Potency [15]

C1CN(CCOCCN2CCOCC2)CCO1
inactive: Potency [1] | Potency [2] | Potency [3] | Potency [4] | Potency [5] | Potency [6] | Potency [7] | outcome [8] | outcome [9] | Potency [10] | Potency [11] | Potency [12] | outcome [13] | Potency [14] | Potency [15]

FC1(F)C(F)(F)C(F)(F)C2(F)C(F)(F)C(F)(F)C(F)(F)C(F)(F)C2(F)C1(F)F (stereo unspecified)
inactive: Potency [1] | Potency [2] | Potency [3] | Potency [4] | Potency [5] | Potency [6] | Potency [7] | outcome [8] | outcome [9] | Potency [10] | Potency [11] | Potency [12] | outcome [13] | Potency [14] | Potency [15] | max activation [16] -2.25% | Potency [17] | Potency [18]

CC(C)(CC(=O)O)C(=O)O
inactive: Potency [1] | Potency [2] | Potency [3] | Potency [4] | Potency [5] | Potency [6] | Potency [7] | outcome [8] | outcome [9] | Potency [10] | Potency [11] | Potency [12] | outcome [13] | Potency [14] | Potency [15]

CC1(C)CO[C@@H](CC(=O)O)CN1
inactive: Potency [1] | Potency [2] | Potency [3] | Potency [4] | Potency [5] | Potency [6] | Potency [7] | outcome [8] | outcome [9] | outcome [19] | outcome [20] | Potency [10] | Potency [12] | outcome [13] | Potency [14] | Potency [15] | max activation [16] -0.675% | Potency [17] | Potency [18]

N=C(N)c1ccc(OCCCOc2ccc(C(=N)N)cc2)cc1
inactive: Potency [1] | Potency [2] | Potency [3] | Potency [4] | Potency [5] | Potency [6] | Potency [7] | outcome [8] | outcome [9] | Potency [10] | Potency [11] | Potency [12] | outcome [13] | Potency [14] | Potency [15]

O=C1NC(=O)[C@@]2(CCOc3ccc(F)cc32)N1
inactive: Potency [1] | Potency [2] | Potency [3] | Potency [4] | Potency [5] | Potency [6] | Potency [7] | outcome [8] | outcome [9] | Potency [11] | Potency [12] | outcome [13] | Potency [14] | Potency [15] | max activation [16] -0.447% | Potency [17] | Potency [18]
